The source of these data is PubChem BioAssay (Tox21).

Inconclusive results are not listed. The source made the active and inactive calls. Calls follow the shape of the full dose curve.
% is scaled to controls: 0 for no effect and ±100 for the full control effect.

Peroxisome proliferator-activated receptor gamma (Homo sapiens), sequence (P37231 whole entry, looked up): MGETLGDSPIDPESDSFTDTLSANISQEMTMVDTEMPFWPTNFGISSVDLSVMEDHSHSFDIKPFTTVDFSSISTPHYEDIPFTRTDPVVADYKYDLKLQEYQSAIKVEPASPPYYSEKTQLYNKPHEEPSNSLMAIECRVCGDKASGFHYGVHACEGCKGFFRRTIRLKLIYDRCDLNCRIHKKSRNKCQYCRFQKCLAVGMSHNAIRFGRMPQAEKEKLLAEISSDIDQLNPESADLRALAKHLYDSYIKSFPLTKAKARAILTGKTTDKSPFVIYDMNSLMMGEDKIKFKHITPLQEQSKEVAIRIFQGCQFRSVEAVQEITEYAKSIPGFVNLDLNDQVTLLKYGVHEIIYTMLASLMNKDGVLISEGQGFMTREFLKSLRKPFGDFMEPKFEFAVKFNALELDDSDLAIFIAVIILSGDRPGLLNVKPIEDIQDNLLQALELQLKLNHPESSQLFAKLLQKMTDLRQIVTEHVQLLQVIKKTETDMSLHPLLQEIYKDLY

The assay has as its target Peroxisome proliferator-activated receptor gamma (Homo sapiens) (UniProt P37231). The assay can be described thus: qHTS assay to identify small molecule antagonists of the peroxisome proliferator-activated receptor gamma (PPARg) signaling pathway (AID 743191). Also: nearly all actives have a fitted effect of over 30% in size. Conditions: HEK293H PPARg-UAS-bla, beta-lactamase ratio, antagonist, 17 h; series mostly up to 62.6 µM; ratio activity, negative = inhibition: at the top concentration. The text has this: U.S. Tox21 Program National Center for Advancing Translational Sciences [NCATS] NIH Chemical Genomics Center [NCGC] U.S. Environmental Protection Agency [EPA] National Institutes of Environmental Health Sciences [NIEHS] National Toxicology Program [NTP] U.S. Food and Drug Administration [FDA] Tox21 Assay Overview: The peroxisome proliferator-activated receptors (PPARs) are lipid-activated transcription factors of the nuclear receptor superfamily with three distinct subtypes namely PPAR alpha, PPAR delta (also called PPAR beta) and PPAR gamma (PPARg). All these subtypes heterodimerize with Retinoid X receptor (RXR) and these heterodimers regulate transcription of various genes. PPAR-gamma receptor (glitazone receptor) is involved in the regulation of glucose and lipid metabolism. To identify the compounds that inhibit PPAR-gamma signaling, GeneBLAzer PPAR gamma UAS-bla HEK293H cell line (Invitrogen, Carlsbad, CA, USA) containing a beta-lactamase reporter gene under control of an Upstream Activator Sequence (UAS) was used to screen the Tox21 compound library.
Tox21 Assay Protocol Summary: PPARg-bla cells were dispensed at 3000 cells/6uL/well in 1536-well black wall/clear bottom plates using a Multidrop Combi (Thermo Fisher Scientific, Waltham, MA) dispenser. After the assay plates were incubated at 37C and 5% CO2 for 5 h, 23 nL of compounds dissolved in DMSO, positive controls or DMSO only was transferred to the assay plate by a Pintool station (Kalypsys, San Diego, CA). The assay plates were incubated at 37C for 17 h. After 1 uL of LiveBLAzerTM B/G FRET substrate was added using a Bioraptr Flying Reagent Dispenser (FRD) workstation (Beckman Coulter, Indianapolis, IN, USA), the plates were incubated at room temperature for 1 h, and fluorescence intensity was measured by an Envision plate reader (PerkinElmer, Shelton, CT).
For the compound `C=CC(C)CCCC(C)(C)O` (stereo not given), the “ratio activity, negative = inhibition” value was -7.28% (inactive). With `CC(=O)OC1CC(C)OC(C)O1` (stereo not given), the outcome was inactive. Take `CNC(=O)Oc1ccc2c(c1)[C@]1(C)CCN(C)[C@@H]1N2C`: the outcome was inactive. Take `O=c1[nH]cnc2[nH]ncc12`: the outcome was inactive. For `CCNc1cccc(C)c1`, the “ratio activity, negative = inhibition” value was -6.31% (inactive). For `COc1ccc(CCC(C)=O)cc1`, the “ratio activity, negative = inhibition” value is 13.7% (inactive). As for `O=[N+]([O-])c1ccc2nc[nH]c2c1`, the result was inactive.

As for `CCCCCCCCCCO`, the “ratio activity, negative = inhibition” value was -3.01% (inactive).

For `Cc1ccc(S(=O)(=O)N=C=O)cc1`, the “ratio activity, negative = inhibition” value was 10.1% (inactive).

For the compound `C=CC[N+](C)(C)CC=C`, the outcome was inactive. Consider `C=C(C)CNCC`, for which the “ratio activity, negative = inhibition” value was 22% (inactive). Take `CC1(C)CC(N)CC(C)(CN)C1` (stereo not given): the outcome was inactive. As for `CC(=O)OCCOC(C)=O`, the “ratio activity, negative = inhibition” value is 10.7% (inactive). Same read-out and setting: to `COC(=O)c1cccnc1` belongs 1.2% (inactive).

Turning to `O=C1c2ccccc2CCc2ccccc21`, the outcome was inactive. For `CC(CCO)CC(C)(C)C` (stereo not given), the “ratio activity, negative = inhibition” value is -24.4% (inactive). Still for that read-out and setting: for `O=C(O)CCCCCCCCC(=O)O` the value was -7.5% [at 81.1 µM] (inactive). As to `CNC(=S)N(C)C`, the result was inactive.

Consider `CCCCCCC=O`, for which the outcome was inactive. As to `CC(=O)CC(C)(C)O`, the outcome was inactive. Take `CCCCCCCO`: the “ratio activity, negative = inhibition” value is -29.1% [at 81.1 µM] (inactive). For the compound `O=C(O)c1ccc(S(=O)(=O)N(Cl)Cl)cc1`, the outcome was inactive. With `CCCCCCCCCCCC(=O)OC`, the result was inactive. For `N#Cc1ccccc1`, the result was inactive. Consider `CCNC(=S)NCC`, for which the “ratio activity, negative = inhibition” value is -5.54% (inactive). As for `CCOC(=O)c1ccc(N)cc1`, the “ratio activity, negative = inhibition” value was -27.8% (inactive). In the case of `CCc1ccccc1CC`, the outcome was inactive. The same measure, in the same setting: to `CC1(C)NC(=O)NC1=O` belongs “inactive”.

For the compound `O=C(OCC1CCC2OC2C1)C1CCC2OC2C1` (stereo not given), the outcome was inactive. Regarding `N[C@H](Cc1c[nH]c2ccccc12)C(=O)O`, the outcome was inactive. On the same count and under the same terms, for `CC(=O)OCc1ccco1` the value was “inactive”; for `Nc1nc(N)nc(-c2ccccc2)n1`, “inactive”. Regarding `O=C(O)c1ccc(C(=O)O)c(C(=O)O)c1`, the “ratio activity, negative = inhibition” value is -8.37% (inactive). Take `COc1ccc(C)cc1N`: the “ratio activity, negative = inhibition” value is -8.15% (inactive). Turning to `CC(=O)Oc1ccc(C)cc1`, the result was inactive. In the case of `c1ccc2c(c1)Cc1ccccc1-2`, the “ratio activity, negative = inhibition” value was 20.3% (inactive). In the case of `COc1ccccc1OCC(O)CO` (stereo not given), the outcome was inactive.

Consider `C=C(C)C(=O)OCC(C)C`, for which the “ratio activity, negative = inhibition” value was 1.85% [at 81.1 µM] (inactive). Turning to `CCOCC(=O)O`, the result was inactive. Take `NCCCCCCN`: the result was inactive.
